For orientation: inhibition means the change of the read-out against control, counted positive when it falls.

Each structure is given as a SMILES string. In all, about 98,000 compounds went through this assay and about 4,900 (5%) were called active. The sample holds actives, similar compounds and a random draw of the others, so the mix is not that of the screen. No stated cut-off is given here; in the data, active means inhibition above about 30%; inactive means the rest.

This assay can be described thus: yeast control strain growth suppression – counter-screen for post-Golgi transport modulator project, primary screen (AID 738). To be noted: efflux-deficient yeast background strain, growth absorbance A615, 16 h; at 10 µM; hits give high values. (The purpose of a counterscreen is to sort out artefacts and off-target activity.)
For the compound `COc1ccc(N(CC(=O)N/N=C/c2cccc3c2OCCO3)S(=O)(=O)c2ccc(NC(C)=O)cc2)cc1`, the inhibition was 0.15% (inactive).

With `CC(C)c1ccc(Nc2ncccc2C#N)cc1`, the inhibition is 7.46% (inactive). As for `Cc1ccc(/C=N\n2c(-c3ccccc3)n[nH]c2=S)s1`, the figure is 6.75% (inactive); as for `Cc1cc(OC(=O)c2ccc(Cl)cc2)cc(=O)n1C`, -4.12% (inactive). Under `Cc1nn(CCOc2ccccc2)c(=O)n1-c1ccccc1F` stands 14% (inactive). As for `Cc1cc2cc(CN(Cc3cccs3)Cc3nnnn3CC3CCCO3)c(=O)[nH]c2cc1C` (stereo not given), the figure is 37.9% (active); as for `CCOC(=O)c1cc2cc(C)ccc2[nH]1`, 10.2% (inactive). In the case of `COc1ccc(C(=O)Nc2cc(C)ccc2NC(=O)COc2ccccc2)cc1`, the inhibition was -12.5% (inactive).

As to `O=C(Nc1ccc(Br)c2cccnc12)c1ccc(Cn2cc([N+](=O)[O-])cn2)o1`, the inhibition was 30.3% (active). As for `COc1ccccc1N1CCN(C(=O)c2ccc(S(=O)(=O)N3CCCCC3)cc2)CC1`, the figure is -0.79% (inactive). Under `Cc1nc2ccccc2c2oc(C(=O)NCC3CCCO3)cc12` (stereo not given) stands 5.49% (inactive); under `Cc1cccc(-n2ncc(C#N)c2-n2cccc2)c1`, 20.2% (inactive); under `CCOC(=O)N1CCN(C(=O)c2cc3c(ccc4ccccc43)oc2=O)CC1`, 3.76% (inactive). Under `FC(F)(F)c1cccc(NC(=S)Nc2cccc(Cl)c2)c1` stands 35.1% (active).

In the case of `COc1cc(-c2nn3c(-c4cccc(C)c4)nnc3s2)cc(OC)c1OC`, the inhibition is 26.7% (inactive).

On to `CN(C)c1ccc(/C=C2\NC(=S)N(Cc3ccccc3)C2=O)cc1`, for which the inhibition is 21% (inactive). As for `O=[N+]([O-])c1cccc(-c2nnc3c4ccccc4c4ccccc4n23)c1`, the figure is 6.93% (inactive); as for `Cc1ccc(-n2nc(N)c3c(=O)oc(N(C)C)nc32)cc1`, 33.1% (active). Under `COc1cccc(CNc2nc3nc4c(c(=O)n3[nH]2)CCC4)c1` stands 3.19% (inactive).

In the case of `Cc1cccc(N2CCN(C(=O)CN(C)S(=O)(=O)c3ccc4c(c3)CCC(=O)N4)CC2)c1C`, the inhibition was 6.36% (inactive). Under `O=c1c2ccccc2nnn1CSc1nnnn1-c1ccccc1` stands 19.6% (inactive); under `CC(c1ccco1)N(C(=O)Nc1ccccc1)C1CCCCC1` (stereo not given), 34.8% (active); under `Cc1c(NC(=O)CCCOc2ccccc2)cccc1[N+](=O)[O-]`, 2.57% (inactive). For the compound `CCOc1c2ccc(C(=O)NC3CCCc4ccccc43)cc2nn1CC` (stereo not given), the inhibition is -2.36% (inactive). As for `O=C(COc1ncnc2c(Cl)cc(Cl)cc12)N1CCN(S(=O)(=O)c2ccccc2)CC1`, the figure is 0.78% (inactive); as for `Cc1ccc(Cc2c(C)nc3nc(SCC(=O)NCCN4CCOCC4)nn3c2C)cc1`, 20% (inactive).

As for `Cc1nc(NC2=NC(C(=O)Nc3ccc(Cl)cc3)CC(=O)N2)nc2ccccc12` (stereo not given), the inhibition was -4.48% (inactive). As to `COC(=O)c1sc2ncccc2c1OCc1ccc(Cl)cc1Cl`, the inhibition is 11.1% (inactive).

As for `C#CCNc1nc(C(C)C)nc2c1nnn2Cc1ccccc1F`, the inhibition was 22.2% (inactive). As for `COc1cc(OC)c(-n2c(C)cc(C=O)c2C)cc1Cl`, the figure is 20.4% (inactive); as for `COC(=O)C1=C(C)Nc2ncnn2C1c1cccnc1` (stereo not given), 15% (inactive). Under `CC1Cc2ccccc2N1CC(=O)Nc1ccc2c(c1)OC(F)(F)O2` (stereo not given) stands 17.9% (inactive); under `Cc1ccsc1-c1nc(CSCC(=O)NCCN2CCCC2)c(C)o1`, 34.5% (active); under `S=C(NCCC1=CCCCC1)Nc1ccccc1`, 2.15% (inactive). Under `CCOC(=O)c1ccc(N2C(=O)CC(N3CC(C)OC(C)C3)C2=O)cc1` (stereo not given) stands 7.03% (inactive); under `CCOc1ccccc1NC(=O)Nc1cc(OC)ccc1OC`, 14.3% (inactive); under `Cc1cccc(C(=O)Nc2ccc(C(=O)/C=C/c3cccs3)cc2)c1`, 3.4% (inactive). Take `Cc1ccc(-c2n[nH]c(=S)n2/N=C/c2cc3c(cc2[N+](=O)[O-])OCO3)cc1`: the inhibition was -11.7% (inactive). Take `CCC(c1nnnn1Cc1ccco1)N(Cc1cc2cc(OC)ccc2[nH]c1=O)C1CCCCC1` (stereo not given): the inhibition was 29.9% (inactive).

In the case of `Cc1ccc(C(=O)c2c(NC(=O)c3ccncc3)sc3c2CCCC3)cc1`, the inhibition was 65.8% (active). Take `Cc1ccc(/C=N/NC(=O)C(NC(=O)c2ccccc2)c2n[nH]c(=O)c3ccccc23)cc1` (stereo not given): the inhibition was 13.9% (inactive). Under `CN(Cc1ccccc1)C(=O)CCNC(=O)Cn1cnc2ccccc2c1=O` stands 32.8% (active); under `O=C(CCCCn1c(=O)[nH]c2ccccc2c1=O)NCc1ccc2c(c1)OCO2`, 1% (inactive); under `COc1ccc(/C=C2/S/C(=N/N=C3\CC4CCC3(C)C4(C)C)NC2=O)cc1` (stereo not given), -0.57% (inactive). Turning to `N#Cc1nc(-c2ccc(OCc3ccccc3)cc2)oc1NCCCN1CCOCC1`, the inhibition was 14.1% (inactive).

Consider `Nc1nc(Br)c2ccccc2c1-c1ccc(F)cc1`, for which the inhibition was 11.8% (inactive). As for `COc1ccc(NC(C)=O)cc1NC(=O)CN1CCN(c2ccccn2)CC1`, the figure is 18.6% (inactive). As for `Cc1ccc(C(=O)N2CCN(C(=O)N3CCOCC3)CC2)cc1`, the figure is -1.43% (inactive); as for `Cc1ccc(C(=O)N2CCCCCC2)cc1Br`, 16.6% (inactive). Under `CC1=CC(C)(C)N(C(=O)CSc2nnc(-c3ccccc3)o2)c2ccc(C)cc21` stands 72.6% (active); under `C=CCCC(=O)Nc1nc(C)c(-c2csc(Nc3ccc(Cl)cc3)n2)s1`, 50.3% (active). Consider `COc1cccc(NC(=O)C2c3cc(OC)c(OC)cc3C(=O)N(C)C2c2cccnc2)c1` (stereo not given), for which the inhibition is -0.14% (inactive). For the compound `CN1C2CCC1/C(=C\c1ccccc1Cl)C(=O)/C2=C\c1ccccc1Cl`, the inhibition was 25.3% (inactive). Under `O=C(COc1ccccc1F)NC1CC1` stands -0.64% (inactive); under `Cc1ccccc1-n1c(C)cc(/C=N/NC(=O)c2ccc(CN3CCOCC3)cc2)c1C`, 7.99% (inactive). As for `Cc1ccc(N2C(=O)CC(Sc3ncn[nH]3)C2=O)cc1` (stereo not given), the figure is -0.63% (inactive). As for `Clc1ccc(C2CC(c3cccs3)n3ncnc3N2)cc1Cl` (stereo not given), the figure is 43% (active). Regarding `COc1ccccc1-c1cc(C(=O)N2CCCCC2)no1`, the inhibition was 13.9% (inactive).

On to `Cn1c(CO)cnc1SCc1ccccc1`, for which the inhibition was 9.24% (inactive).

For `CCOc1cc2[nH]c(=S)n(CCN3CCCCC3C)c(=O)c2cc1OCC` (stereo not given), the inhibition is -3.72% (inactive).

As to `Brc1ccc(C2=CC(c3ccco3)n3ncnc3N2)cc1` (stereo not given), the inhibition is 19.2% (inactive). As for `O=c1cc(Cn2nnc(-c3ccc(Cl)cc3)n2)nc2sccn12`, the figure is 11.5% (inactive). As for `CCC(C)(C)n1nnnc1C(c1cccs1)N1CCN(c2nc3ccccc3s2)CC1` (stereo not given), the figure is 34.9% (active). Under `Cc1n[nH]c(=O)n1-c1ccc(Oc2ccccc2)cc1` stands 20.1% (inactive); under `Brc1ccc(/C=N/N2CCN(C3c4ccccc4-c4ccccc43)CC2)s1`, -3.33% (inactive).

Take `Cc1ccc2c(c1)N(CC(=O)N1CCCc3ccccc31)C(=O)C(C)O2` (stereo not given): the inhibition was 5.45% (inactive). Under `N=c1ccn(CC(=O)NC(N)=O)c2ccccc12` stands 12.8% (inactive). Under `Cc1ccc(CNC(=O)C2CC(=O)N(C3CCCCCCC3)C2)cc1` (stereo not given) stands 11.5% (inactive). Under `CCCn1nc2cc(C(=O)NCc3ccccc3)ccc2c1OCC` stands -6.87% (inactive); under `NC(=O)C1(N2CCCCC2)CCN(C2CC(=O)N(Cc3ccc(N4CCCC4=O)cc3)C2=O)CC1` (stereo not given), 10.8% (inactive); under `COc1ccc2c(c1)CCc1c(C(=O)N3CCc4ccccc4C3)noc1-2`, 44.9% (active).

Consider `O=C(Nc1ccccc1N1CCN(c2ccccc2)CC1)c1cccc(F)c1`, for which the inhibition was 15.4% (inactive). `CC(=O)N1Cc2ccccc2CC1C(=O)O` (stereo not given): the inhibition is -1.83% (inactive). Under `CSc1nc2ccc(S(=O)(=O)N3CCc4ccccc43)cc2s1` stands 52% (active); under `CC(c1ccco1)N(C(=O)COc1ccccc1[N+](=O)[O-])c1ccccn1` (stereo not given), 14.2% (inactive); under `Cc1cc([N+](=O)[O-])c(-c2ccc(/C=N/n3cnnc3)o2)cc1Cl`, 19.7% (inactive). Under `FC(F)(F)c1cc(-c2ccco2)nc(N2CCOCC2)n1` stands 16.9% (inactive); under `O=C(NC1CC1)c1ccc2c(c1)NC(=O)c1ccccc1S2`, -5.47% (inactive). Regarding `Cc1ccnc(N2CCN(C(=O)CSc3nc4ccccc4nc3N3CCCCC3)CC2)c1`, the inhibition is 42.9% (active). Consider `CCOC(=O)C1CCN(c2ncnc3c2oc2ccc(Br)cc23)CC1`, for which the inhibition is 47.4% (active). As for `O=C(COC(=O)C12CC3CC(CC(C3)C1)C2)NCc1ccco1`, the figure is 17.3% (inactive). As for `CC(=O)NS(=O)(=O)c1ccc(NC(=S)NC(=O)C(C)(C)C)cc1`, the inhibition was -5.72% (inactive). As for `Cc1ccc(C(=O)Nc2ccc3c(c2)OCO3)cc1S(=O)(=O)N1CCCCC1`, the figure is 16.4% (inactive); as for `Cn1c(SCc2nc3ccccc3s2)nnc1-c1ccc2c(c1)OCO2`, 33.8% (active). As for `CCOc1cc2[nH]c(=O)n(CCC(=O)NCc3ccc(OC)cc3)c(=O)c2cc1OCC`, the figure is -0.15% (inactive); as for `COc1ccc(Oc2coc3cc(OC(=O)c4cncc(Br)c4)ccc3c2=O)cc1`, -3.94% (inactive); as for `O=C(Nc1ccc2sc3ccccc3c(=O)c2c1)c1ccccc1Cl`, -1.51% (inactive).

As to `COc1ccccc1N1CCN(CCCCOc2ccc(F)cc2)CC1`, the inhibition was -0.55% (inactive). As for `COc1ccc(NC(C)=O)cc1NC(=O)CN1CCN(C2c3ccccc3-c3ccccc32)CC1`, the figure is 89.2% (active); as for `COc1ccc(CCn2nnnc2C(c2ccccc2)N2CCN(C)CC2)cc1OC` (stereo not given), 22.5% (inactive). Under `COCCCNCC(=O)Nc1sc(C)c(C)c1C(=O)OC` stands 5.81% (inactive); under `Cc1[nH]n(-c2cccc(Cl)c2)c(=O)c1-c1ccc(Cl)cc1`, 55.6% (active); under `O=C1OC(c2ccc(Cl)cc2)=N/C1=C\c1cccnc1`, -10.4% (inactive). Under `ONC(=Nc1ccccc1)c1ccccc1Cl` stands 24.2% (inactive); under `O=C(c1ccccn1)c1ncc(C(F)(F)F)cc1Cl`, 5.57% (inactive).

The record behind these values is PubChem BioAssay AID738 (SRMLSC, 2007).
